Measured values from PubChem BioAssay (EPA / NIEHS).
Values joined by “and” are separate entries in the source; they are usually repeats but may differ in a detail not shown here. Identical values can stand only once. Results filed as inconclusive are left out. Some compounds were tested as several samples or in several runs, with calls that do not always agree. Active and inactive are the calls of the source. The calls were made as follows, unless noted: active = hit-call score of the fitted dose curve at least 0.9, where 1 is the maximum; inactive = score below 0.9.

Key:
[1] = read-out: Interleukin-8 (IL8), CXCL8 (gene 3576); test: BSK_3C_IL8: BioMAP Diversity Plus: 3C Assay for Interleukin-8 (IL8) Biomarker Activity (AID 2283020); details: primary human endothelial cells (HUVEC); actives raise or lower the signal
Outline: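 HUVEC, 3C stimulation; 24 h compound exposure; IL-8 read by ELISA; gain or loss of signal fitted relative to DMSO control.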

[2] = read-out: Monokine induced gamma interferon (MIG), CXCL9 (gene 4283); test: BSK_3C_MIG: BioMAP Diversity Plus: 3C Assay for Monokine induced gamma interferon (MIG) Biomarker Activity (AID 2283021); details: primary human endothelial cells (HUVEC); actives raise or lower the signal;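 as to AC50: MIG protein level measured by immunoassay in the treated endothelial cultures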
Outline: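 HUVEC, 3C system; 24 h chemical exposure; MIG by ELISA; bidirectional fit vs DMSO baseline.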

[3] = BSK_3C_SRB: Viability Assessment in the BioMAP Diversity Plus: 3C Assay (AID 2283023); details: primary human endothelial cells (HUVEC);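 also: fitted both ways against DMSO so a hit may be signal rise or drop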
Outline: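 HUVEC, 24 h post-dose; 10% TCA fix, 0.1% SRB stain, A560 nm. Bidirectional curve fit vs DMSO negative control.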

[4] = read-out: Matrix Metallopeptidase 1 (MMP1), MMP1 (gene 4312); test: BSK_BE3C_MMP1: BioMAP Diversity Plus: BE3C Assay for Matrix Metallopeptidase 1 (MMP1) Biomarker Activity (AID 2283024); details: primary human bronchial epithelial cells; actives raise or lower the signal
Outline: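 ELISA read-out of MMP1 in human lung bronchial epithelial primary cultures, 24 h post-dose; bidirectional curve fit vs DMSO baseline, gain or loss of signal scored.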

[5] = read-out: Pselectin, SELP (gene 6403); test: BSK_4H_Pselectin: BioMAP Diversity Plus: 4H Assay for Pselectin Biomarker Activity (AID 2283026); details: primary human endothelial cells (HUVEC); actives raise or lower the signal
Outline: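 HUVEC, 24 h chemical exposure; P-selectin read by ELISA. Bidirectional curve fit vs DMSO baseline; gain or loss of signal scored.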

[6] = BSK_4H_SRB: Viability Assessment in the BioMAP Diversity Plus: 4H Assay (AID 2283027); details: primary human endothelial cells (HUVEC);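 also: cells exposed to compound for 24 h before staining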;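 as to AC50: curves fitted both ways versus DMSO so AC50 may be loss or gain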
Outline: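 Cytotoxicity read-out in primary human endothelial cells: after 24 h compound exposure, cells were TCA-fixed (10%), stained with 0.1% SRB and absorbance taken at 560 nm. Values fitted in both directions relative to DMSO.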

[7] = read-out: Thrombomodulin, THBD (gene 7056); test: BSK_3C_Thrombomodulin: BioMAP Diversity Plus: 3C Assay for Thrombomodulin Biomarker Activity (AID 2283029); details: primary human endothelial cells (HUVEC); actives raise or lower the signal
Outline: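 HUVEC, 3C conditions; compound 24 h; thrombomodulin by ELISA; bidirectional curve fit vs DMSO baseline; parallel SRB total-protein staining for cytotoxicity.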

[8] = read-out: Urokinase-type plasminogen activator receptor (uPAR), PLAUR (gene 5329); test: BSK_4H_uPAR: BioMAP Diversity Plus: 4H Assay for Urokinase-type plasminogen activator receptor (uPAR) Biomarker Activity (AID 2283030); details: primary human endothelial cells (HUVEC); actives raise or lower the signal
Outline: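 HUVEC, 24 h post-dose; uPAR by ELISA; bidirectional fit vs DMSO baseline.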

[9] = read-out: Vascular endothelial growth factor receptor 2 (Homo sapiens) (UniProt P35968); test: BSK_4H_VEGFRII: BioMAP Diversity Plus: 4H Assay for Vascular endothelial growth factor receptor 2 (VEGFR2) Biomarker Activity (AID 2283031); details: primary human endothelial cells (HUVEC); actives raise or lower the signal;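 as to AC50: cell-surface VEGFR2 protein level quantified by ELISA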
Outline: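 HUVEC (human primary), 4H system; 24 h post-dose; VEGFRII by ELISA; bidirectional curve fit vs DMSO baseline; gain or loss of signal scored.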

[10] = read-out: Human Leukocyte Antigen - DR isotype (HLADR), HLA-DRA (gene 3122); test: BSK_BE3C_HLADR: BioMAP Diversity Plus: BE3C Assay for Human Leukocyte Antigen - DR isotype (HLADR) Biomarker Activity (AID 2283032); details: primary human bronchial epithelial cells; actives raise or lower the signal
Outline: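 Primary human bronchial epithelial cells (BE3C); 24 h chemical exposure; HLA-DR by ELISA; bidirectional curve fit vs DMSO baseline.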

[11] = read-out: Vascular cell adhesion molecule 1 (VCAM1), VCAM1 (gene 7412); test: BSK_4H_VCAM1: BioMAP Diversity Plus: 4H Assay for Vascular cell adhesion molecule 1 (VCAM1) Biomarker Activity (AID 2283033); details: primary human endothelial cells (HUVEC); actives raise or lower the signal
Outline: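 HUVEC, 24 h post-dose; VCAM-1 by ELISA. Bidirectional curve fit vs DMSO baseline. Parallel SRB total-protein stain (0.1% SRB after 10% TCA fixation, 560 nm) for cytotoxicity.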

[12] = read-out: Interferon-gamma inducible Protein 10 (IP10), CXCL10 (gene 3627); test: BSK_BE3C_IP10: BioMAP Diversity Plus: BE3C Assay for Interferon-gamma inducible Protein 10 (IP10) Biomarker Activity (AID 2283034); details: primary human bronchial epithelial cells; actives raise or lower the signal
Outline: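 ELISA readout of IP-10 in BE3C system: primary human bronchial epithelial cells, 24 h post-dosing; bidirectional curve fit vs DMSO baseline.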

[13] = read-out: Monokine induced gamma interferon (MIG), CXCL9 (gene 4283); test: BSK_BE3C_MIG: BioMAP Diversity Plus: BE3C Assay for Monokine induced gamma interferon (MIG) Biomarker Activity (AID 2283035); details: primary human bronchial epithelial cells; actives raise or lower the signal
Outline: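 ELISA quantified MIG after 24 h exposure of primary bronchial epithelial cultures, analysed in both directions relative to DMSO. Cytotoxicity tracked in parallel cultures by sulforhodamine B staining.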

[14] = read-out: Plasminogen activator inhibitor-1 (PAI1), SERPINE1 (gene 5054); test: BSK_BE3C_PAI1: BioMAP Diversity Plus: BE3C Assay for Plasminogen activator inhibitor-1 (PAI1) Biomarker Activity (AID 2283037); details: primary human bronchial epithelial cells; actives raise or lower the signal
Outline: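 ELISA read-out of PAI-1 from human bronchial epithelial primary cells, 24 h post-dosing; bidirectional curve fit vs DMSO baseline, gain or loss of signal scored.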

[15] = read-out: urokinase plasminogen activator (uPA), PLAU (gene 5328); test: BSK_BE3C_uPA: BioMAP Diversity Plus: BE3C Assay for urokinase plasminogen activator (uPA) Biomarker Activity (AID 2283038); details: primary human bronchial epithelial cells; actives raise or lower the signal
Outline: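 ELISA read-out of uPA in human lung primary bronchial epithelial cultures, 24 h post-dosing. Gain or loss of signal fitted bidirectionally relative to DMSO baseline; cytotoxicity checked in parallel cultures via SRB total protein stain.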

[16] = read-out: Urokinase-type plasminogen activator receptor (uPAR), PLAUR (gene 5329); test: BSK_BE3C_uPAR: BioMAP Diversity Plus: BE3C Assay for Urokinase-type plasminogen activator receptor (uPAR) Biomarker Activity (AID 2283039); details: primary human bronchial epithelial cells; actives raise or lower the signal
Outline: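 ELISA readout of uPAR on human lung primary bronchial epithelial cells, 24 h post-dosing. Bidirectional curve fit relative to DMSO vehicle baseline; gain or loss of signal both scored.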

[17] = target: human Vitamin D Receptor (VDR), VDR (gene 7421) (UniProt P11473); test: ATG_VDR_TRANS: Attagene TRANS-FACTORIAL HepG2 Assay for human Vitamin D Receptor (VDR) (AID 2283022; active = hit-call score of the fitted dose curve at least 0.9, where 1 is the maximum)
Chain of human Vitamin D Receptor (VDR), VDR (gene 7421) (P11473 whole entry, looked up, the tested form may be a part): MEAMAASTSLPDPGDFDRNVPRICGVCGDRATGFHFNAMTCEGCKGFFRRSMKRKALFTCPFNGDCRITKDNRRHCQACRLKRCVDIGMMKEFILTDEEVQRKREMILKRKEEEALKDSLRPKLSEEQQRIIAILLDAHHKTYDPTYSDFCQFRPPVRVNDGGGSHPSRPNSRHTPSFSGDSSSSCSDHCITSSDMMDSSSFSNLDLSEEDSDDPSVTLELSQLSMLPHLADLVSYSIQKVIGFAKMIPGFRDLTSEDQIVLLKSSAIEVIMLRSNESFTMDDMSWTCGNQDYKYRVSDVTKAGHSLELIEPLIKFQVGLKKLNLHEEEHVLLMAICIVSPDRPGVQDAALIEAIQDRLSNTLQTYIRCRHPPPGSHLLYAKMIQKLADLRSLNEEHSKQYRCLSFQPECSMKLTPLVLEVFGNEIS
Outline: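 RT-PCR/capillary electrophoresis read-out of reporter mRNA induction in transiently transfected HepG2; 24 h dosing; chimeric NR-Gal4 (TRANS format); gain-of-signal fit against DMSO baseline.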

[18] = BSK_BE3C_SRB: Viability Assessment in the BioMAP Diversity Plus: BE3C Assay (AID 2283028); details: primary human bronchial epithelial cells
Outline: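 Primary human bronchial epithelium; chemical dosing, 24 h; 10% TCA fix, 0.1% SRB stain, A560; bidirectional fit vs DMSO baseline.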

Measured: AC50

C=CC(=O)OCC(F)(F)C(F)(F)C(F)(F)COC(=O)C=C
inactive: [4] | [7] | [9] | [14]
active: [1] 23.9 µM and 31 µM | [2] 24.7 µM and 22.7 µM | [3] 41.1 µM and 40.3 µM | [4] 21.8 µM | [5] 11.2 µM and 8.07 µM | [6] 25 µM and 33.8 µM | [7] 18 µM | [8] 49.9 µM and 758 nM | [9] 53.8 µM | [10] 34.2 µM and 21.4 µM | [11] 19.1 µM and 14 µM | [12] 46.7 µM and 35.5 µM | [13] 51.8 µM and 49.1 µM | [15] 20.6 µM and 27.4 µM | [16] 30 µM and 22.8 µM

NC(=O)C(F)(F)C(F)(F)C(F)(F)C(F)(F)C(N)=O
not listed: [5]
inactive: all other assays above

FC(F)(F)C(F)(F)C(F)(F)C(F)(F)C(F)(F)C(F)(F)CC[Si](Cl)(Cl)Cl
not listed: [5] | [18]
inactive: all other assays above

FC(F)(F)C(F)(F)C(F)(F)C(F)(F)C(F)(F)C(F)(F)C(F)(F)CCI
not listed: [5] | [18]
inactive: all other assays above

OCC(F)(F)C(F)(F)C(F)(F)CO
not listed: [5]
inactive: all other assays above

NCC(F)(F)C(F)(F)C(F)(F)C(F)(F)C(F)(F)C(F)(F)F
not listed: [5]
inactive: all other assays above
